From PubChem BioAssay (NCI) come the findings set out here.

A short description of the assay: NCI Yeast Anticancer Drug Screen. Data for the wt2 strain (AID 169).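 Further: 0% = growth of vehicle-treated yeast cultures.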 Conditions: S. cerevisiae wt2 strain growth inhibition, active compounds read high. As to the method: Growth inhibition of yeast strains with defined genetic alterations is measured as a screen for potential anti-cancer activity. Selected strains with alterations in DNA damage repair or cell cycle control were exposed to compounds and growth inhibition was measured relative to vehicle treated controls. The strain used in this assay is wt2

The panel holds about 79,000 compounds, 15% with a hit somewhere; the sample as a whole holds those more often. Values without a mark were called inactive. Active and inactive are the calls of the source. No stated cut-off is given here; in the data, active means growth inhibition above about 70%; inactive means the rest.

On to `Cc1ccc2[nH]c3c(C)c4cc[n+](C)cc4c(C)c3c2c1`, for which the growth inhibition by setting is: (at 1.2 µM) 3%; (at 3.7 µM) -19%; (at 11.0 µM) -15%; (at 33.0 µM) 49%; (at 100.0 µM) 95% (active).

On to `N#C/C(=C\c1cccc(OCc2ccccc2)c1)c1ccc([N+](=O)[O-])cc1`, for which the growth inhibition is -34% (at 1.2 µM); -43% (at 3.7 µM); -49% (at 11.0 µM); -61% (at 33.0 µM); -75% (at 100.0 µM).

For `c1ccc2c(c1)C(=NCCCN1CCCCCC1)c1cccn1-2`, the growth inhibition was -2% (at 1.2 µM); -4% (at 3.7 µM); -2% (at 11.0 µM); -3% (at 33.0 µM); 96% (active) (at 100.0 µM).

On to `N#CC(C(=O)Nc1ccccc1)C1=C(Cl)C(=O)c2ccccc2C1=O` (stereo not given), for which the growth inhibition by setting is: (at 1.2 µM) -3%; (at 3.7 µM) 26%; (at 11.0 µM) 95% (active); (at 33.0 µM) 97% (active); (at 100.0 µM) 95% (active).

On to `Oc1ccc2ccccc2c1C(c1ccc(Cl)cc1)c1c(O)ccc2ccccc12`, for which the growth inhibition (at 1.2 µM) was -22%; the growth inhibition (at 3.7 µM) is -36%; the growth inhibition (at 11.0 µM) is -20%; the growth inhibition (at 33.0 µM) was 16%; the growth inhibition (at 100.0 µM) is 80% (active).

Consider `Cc1c(C(=O)C(=O)c2ccccc2)c(C)c(C(=O)C(=O)c2ccccc2)c(C)c1C(=O)C(=O)c1ccccc1`, for which the growth inhibition by setting is: (at 1.2 µM) -3%; (at 3.7 µM) -1%; (at 11.0 µM) -4%; (at 33.0 µM) -6%; (at 100.0 µM) -10%.

For the molecule `COc1cc2c3c(cccc3c1)C(=O)N(CCN(C)C)C2=O`, the growth inhibition runs as follows: (at 1.2 µM) -2%; (at 3.7 µM) 1%; (at 11.0 µM) -23%; (at 33.0 µM) -12%; (at 100.0 µM) 5%.

Regarding `CC(C)(Br)C(=O)/C=C/c1ccc(Cl)c(Cl)c1`, the growth inhibition is -5% (at 1.2 µM); -10% (at 3.7 µM); -12% (at 11.0 µM); -10% (at 33.0 µM); -8% (at 100.0 µM).
